# D2 PAM-1 – positive allosteric modulators of human D2 dopamine receptor; potentiation, % (test concentration not listed); AID 624464; DiscoveRx D2 beta-arrestin cells, luminescence, 90 min; 100% = 57 uM dopamine signal; 360,000 tested, 0.23% active; P14416; in the data active = potentiation above about 50%; inconclusive = mostly about 30% to 49%
# Target sequence (P14416 whole entry, looked up): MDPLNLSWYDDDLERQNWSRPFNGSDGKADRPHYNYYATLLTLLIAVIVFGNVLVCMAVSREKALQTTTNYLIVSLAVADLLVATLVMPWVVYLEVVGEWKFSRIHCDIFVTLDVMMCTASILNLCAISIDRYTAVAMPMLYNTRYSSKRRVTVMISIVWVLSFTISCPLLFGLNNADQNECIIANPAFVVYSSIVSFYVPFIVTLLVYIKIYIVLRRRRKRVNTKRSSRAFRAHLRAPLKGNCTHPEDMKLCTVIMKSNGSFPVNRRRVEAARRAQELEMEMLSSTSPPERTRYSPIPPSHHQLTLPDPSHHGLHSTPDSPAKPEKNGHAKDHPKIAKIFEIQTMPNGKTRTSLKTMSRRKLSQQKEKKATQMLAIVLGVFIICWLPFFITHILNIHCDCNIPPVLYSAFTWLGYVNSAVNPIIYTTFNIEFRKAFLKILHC
#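 PathHunter beta-arrestin assay in DiscoveRx D2 cells. Compounds were added with an EC20 of dopamine (50 nM final) for 90 min at 37 deg C. Luminescence was read 1 h after detection reagent, with 57 uM dopamine as the EC100 control.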
# D2 ag-1 – agonists of human D2 dopamine receptor (beta-arrestin). 360,000 tested, 0.084% active. P14416. activation, % (concentration not given with the values). DiscoveRx PathHunter D2 beta-arrestin, luminescence, 90 min; 100% = 57 uM dopamine signal. AID 624465; in the data active = activation above about 40%; inconclusive = between about 15% and that limit
#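 Agonist mode: compounds alone added to overnight-plated D2 PathHunter cells for 90 min at 37 C, with 57 uM final dopamine (EC100) defining full response. Beta-arrestin recruitment detected by chemiluminescent reagent, read after 1 h at ambient temperature.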
# D2 PAM-2 – positive allosteric modulators of human D2 dopamine receptor; P14416; HEK293 T-REx D2, calcium flux, EC20 dopamine potentiation; potentiation, % at 10 µM; 340,000 tested, 0.34% active; AID 485347;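 active = potentiation over 3 SD above the plate norm, cut at about 30% in these data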; note: 0% is about no effect
#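 Potentiation of an EC20 dopamine calcium response measured kinetically over 180 s, after a preceding 180 s compound-only read flagging agonists. Cells: inducible Hek293 Trex D2 line, 4000/well, cultured overnight at 30 C before dye loading.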
# D2 ag-2 – D2 dopamine receptor (human) agonism | 340,000 tested, 0.53% active | AID 485358 | HEK293 T-REx D2 cells, calcium flux agonist mode | activation, % at 2 µM | P14416;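 active = activation over 3 SD above normal in the single-dose calcium agonist read, cut at about 30% in these data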; note: 0% is about no effect
#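 Tetracycline-induced HEK293 T-REx cells with force-coupled D2 receptor, plated overnight at 30 C, loaded with no-wash calcium dye. After a 10 s baseline, compound was pin-added and calcium flux read kinetically for 180 s; calcium rises flagged agonists.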
# D2 antagonist – antagonists of human D2 dopamine receptor | P14416 | inhibition, % at 10 µM | AID 485344 | HEK293 TREx D2 cells, calcium flux, dopamine EC80 | 340,000 tested, 2% active; in the data active = inhibition above about 30%; inactive = below that, where a call was filed; note: 0% is about no effect
#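 Dopamine at EC80 is the agonist stimulus; test compounds precede it by 180 s. Calcium flux read kinetically in a force-coupled, inducible HEK293 T-REx D2 cell line.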
# Active calls of the source: *; ? = inconclusive; · = no result shown. A selection: hits, their analogues and other compounds. The true share with any hit is near 2.4%.
SMILES,D2 PAM-1,D2 ag-1,D2 PAM-2,D2 ag-2,D2 antagonist
CC1(C)CC(=O)c2sc(NC(=O)C(C)(C)C)nc2C1,0,-1,21,0,-9
Cc1ccc(S(=O)(=O)NC(=O)c2ccc(Br)o2)c(C)c1,-15,0,-2,0,31*
O=C(CCc1ccc(Oc2cc([N+](=O)[O-])cc([N+](=O)[O-])c2)cc1)Nc1cccc(Cl)c1,64*,?,-3,-1,-6
O=C(CN1C(=O)NC(Cc2c[nH]c3ccccc23)C1=O)Nc1cccc(S(=O)(=O)N2CCCCCC2)c1 (configuration not stated),52*,4,10,-2,3
Cc1c(C)c2ccc(OCC(=O)Nc3ccccn3)cc2oc1=O,-4,-3,10,0,36*
N#Cc1c(NC(=S)NC(=O)c2ccccc2)sc2c1CCN(CCc1ccccc1)C2,·,·,-4,44*,0
COc1ccc(-c2nnn(CC(=O)c3c[nH]c4ccccc34)n2)cc1OC,5,2,-8,-1,-10
O=C(CN1CCCCCC1)Nc1ccc(Br)cc1,-19,7,-23,2,77*
Cc1ccc(-c2nn(-c3ccccc3Cl)cc2C(=O)NCC2CCCO2)cc1 (configuration not stated),-36,-6,-2,0,31*
CC1(C(=O)NCCC(F)(F)F)Cc2c(-c3cccc(C(N)=O)c3)ccnc2O1 (configuration not stated),-16,9,·,·,·
CC1(C(=O)NC2CCN(Cc3ccccc3)CC2)CCN1Cc1ccc(OC(F)(F)F)cc1 (configuration not stated),-23,-4,·,·,·
O=C(NCc1cccnc1)Nc1cccc(C(F)(F)F)c1,-15,-1,-12,0,-10
COc1ccc(N(C(=O)CNC(=O)c2ccco2)C(C(=O)NC2CCCC2)c2ccncc2)cc1 (configuration not stated),-3,0,5,-1,51*
C=CCN1C(=O)CN=C1Nc1ccc(F)cc1,-5,0,-33,1,54*
CN(CC/C=C1/c2ccccc2CSc2ccccc21)CCCO,-40,-2,-19,2,13
Cc1nc(NS(=O)(=O)c2ccccc2)sc1NC(=O)Nc1ccccc1,1,?,-11,-1,55*
CCOC(=O)c1c(C)n(-c2ccc(C)cc2)c2c(C(C(C)=O)C(=O)O)c(Br)c(O)c(O)c12 (configuration not stated),70*,?,2,1,13
COc1ccc(C(=O)c2c(C(F)(F)F)oc3c2C(=O)c2ccccc2C3=O)cc1OC,?,?,5,2,31*
CCOc1ccc(NC(=O)CC2C(=O)N(c3ccc(Cl)cc3)C(=O)N2Cc2cccs2)cc1 (configuration not stated),·,·,2,0,·
C=CCc1cc(Cl)ccc1OCCOCCNCCOC,-16,-3,-20,1,4
CCC(C(=O)NCCc1ccc(OC)c(OC)c1)n1nc(C)n2c(cc3occc32)c1=O (configuration not stated),1,-2,-5,0,33*
Cc1ccc(NC(=O)C2(C)Cc3ccccc3C(=O)O2)c(C)c1 (configuration not stated),·,·,3,0,·
CCc1nn(C(CC)C(=O)NCCCc2ccccc2)c(=O)c2cc3occc3n12 (configuration not stated),-15,0,-4,0,1
CCCC(=NCCc1c(C)[nH]c2ccccc12)C1=C(O)CC(c2ccccc2)CC1=O (configuration not stated),-7,-8,-6,25,-7
Cc1cc(C)n(-c2nc3ccccc3n3nnnc23)n1,-2,0,33*,-1,4
SMILES,D2 PAM-1,D2 ag-1,D2 PAM-2,D2 ag-2,D2 antagonist
O=C(OCC(=O)N1CCCC1)c1c[nH]c2ccccc12,0,-4,5,0,3
COC(=O)C1C(=O)NC(SC)=C(C#N)C1c1ccccc1 (configuration not stated),0,-1,34*,0,2
CC1CC(=O)Nc2ccccc2N1C(=O)COc1cc(Cl)ccc1Cl (configuration not stated),-4,2,-4,0,30*
CC1CCN(CC(=O)NC2CCCCC2)CC1,-3,1,-13,34*,16
CNC(=O)COc1ccc(Nc2nnc(-c3ccc(C)c(S(=O)(=O)NC(C)(C)C)c3)c3ccccc23)cc1,·,·,-17,1,·
O=C(CSc1ncnc2nc[nH]c12)c1ccc([N+](=O)[O-])cc1,56*,14,3,-1,-1
COc1ccc(-n2nc([N+](=O)[O-])c(=NCCC3=CCCCC3)n2O)cc1,74*,51*,-2,0,14
COCCn1c(=O)[nH]c2cc(C(=O)OC)ccc2c1=O,21,1,12,1,-5
Cc1ccc2[nH]c3c(c2c1)CN(C)CC3,-36,-3,-30,2,31*
CC1CCCCN1S(=O)(=O)c1ccc(C(=O)Nc2sccc2C(N)=O)cc1 (configuration not stated),-2,4,-16,0,31*
COc1ccc(NC(=O)C(NC(=O)/C=C\c2ccc3c(c2)OCO3)c2ccc(C)cc2)cc1 (configuration not stated),·,·,-8,0,·
CCCOC(=O)c1cccc(Nc2nc(CCC)cc(=O)[nH]2)c1,·,·,-13,4,·
Cc1ccc(S(=O)(=O)N(CC(=O)Nc2cccnc2)c2cccc([N+](=O)[O-])c2)cc1,-21,-1,-23,-1,50*
COCCNCCCOc1ccc(Br)cc1Cl,-39,-1,-28,0,33*
O=C(N1CCOCC1)N1CCN(Cc2ccccc2)CC1,15,-1,-6,1,9
Cc1c(NC(=O)c2sc3ccccc3c2Cl)cccc1-c1nc2ccccc2o1,·,·,-2,0,·
CC1=C(C(=O)Nc2ccc(Cl)cc2)C(C(C)C)n2nc(SCc3ccc(Cl)cc3)nc2N1 (configuration not stated),·,·,·,1,·
CCCCCCCC(=O)N/N=C(\C)c1ccc(O)cc1O,-26,1,-21,-2,72*
O=C(O)c1ccc(N/N=C/c2ccnc3ccccc23)cc1,-5,-8,-5,0,40*
COc1ccc(S(=O)(=O)c2cnc(SCC(=O)Nc3cc(F)ccc3C)[nH]c2=O)cc1Cl,·,·,-12,0,·
CC1CCN(CCCNC(=O)c2cn(C)c3ccc(S(=O)(=O)N(C)C4CCCCC4)cc3c2=O)CC1,·,·,11,-1,·
Cc1cccn2c(=O)c3cc(C#N)c(=O)n(Cc4cccnc4)c3nc12,-16,0,1,0,41*
CCn1c(=O)n(CC)c2cc(N3CCCCC3)c(NC(=O)Nc3cc(Cl)ccc3OC)cc21,·,·,2,1,·
CC(=O)N1CCc2cc(C(=O)CN3CCC(C)CC3)ccc21,-4,2,-4,1,7

# Assay outcomes deposited in PubChem by National Center for Advancing Translational Sciences (NCATS).
